# According to PubChem BioAssay:
# The source made the active and inactive calls.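 The calls were made as follows, unless noted: active = inhibition above 20% together with a positive visual image hit; inconclusive = visual image hit but inhibition not above 20%; inactive = no visual image hit.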
# Experiments:
# [1] = inhibitors of TNFa-induced NFkB p65 translocation, primary screen, imaging, HUVEC, MLSMR starter and 10KST1 sets (AID 438); settings: HUVEC TNFa-induced p65 nuclear translocation; cell count: measured here: nuclei count (cytotoxicity indicator), at 2.08 µM; inhibition: at 2 µM, stronger effect = higher value, 0% TNFa-plus-vehicle, 100% no-TNFa wells;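 also: compound added about 3h40 before a 20 min TNFalpha stimulation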;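 as to inhibition: signal is the nuclear over cytoplasmic p65 intensity ratio per well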
# [2] = endothelial E-selectin expression blockers – imaging, HUVEC, immunofluorescence, MLSMR starter and 10KST1 sets, primary screen (AID 487;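 active = visually confirmed hit in the image check and inhibition above 20%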;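 as to inhibition: signal is fraction of cell area covered by stained E-selectin grains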;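 as to nuclei count: 100% = median nuclei count of all wells on the same plate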); settings: HUVEC TNFalpha-induced E-selectin immunofluorescence imaging, at 2 µM; inhibition: stronger effect = higher value; nuclei count: measured here: cell number, toxicity
# [3] = Primary imaging screen for DUSP6 inhibitors that restore phospho-Erk in transfected HeLa cells, chemical complementation (AID 609;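 active = compounds giving at least 50% inhibition in the cell-based MKP-3 phosphatase rescue imaging test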;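 as to inhibition: phospho-Erk level distribution per well compared with pooled transfected vehicle control wells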); settings: HeLa MKP-3 transfected, phospho-Erk imaging KS statistic, at 10 µM, cells stimulated with TPA for 15 min
# [4] = molecular target: Dual specificity protein phosphatase 6 (Homo sapiens) (UniProt Q16828); assay: as above; settings: HeLa MKP-3 transfected, phospho-Erk imaging KS statistic; at 10 µM; stronger effect = higher value; cells stimulated with TPA for 15 min
# [5] = molecular target: Voltage-gated potassium channel subunit beta-2 (Rattus norvegicus) (UniProt P62483); assay: inhibitors of rat Kvbeta2 reductase activity – biochemical, NADPH fluorescence, primary screen (AID 622;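 active = fluorescence slope higher than the sample average by over 3 SD, cut at about -0.22 in these data, passing the limit was not always enough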;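 also: slope of raw intensity against log time taken from 70 to 1610 s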); settings: recombinant KvBeta, 4-cyanobenzaldehyde reduction, at 10 µM, stronger effect = higher value
# [6] = molecular target: Voltage-gated potassium channel subunit beta-2 (Rattus norvegicus) (UniProt P62483); assay: enhancers of rat Kvbeta2 NADPH turnover – biochemical, NADPH fluorescence, primary screen (AID 623;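 active = NADPH fluorescence slope more negative than the mean of all samples by about 3 SD, 99.7% confidence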;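 also: fluorescence intensity change per second fitted from 20 to 320 s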); settings: Recombinant KvBeta, NADPH fluorescence decrease slope, 10 min; at 10 µM; stronger effect = lower value
# [7] = molecular target: Muscarinic acetylcholine receptor M4 (Homo sapiens) (UniProt P08173); assay: M4-linked GIRK flux change, two-sided – cell-based, HEK293 M4/GIRK, thallium flux, BTC-AM, M4 allosteric agonist project, primary screen (AID 625;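 active = fluorescence slope after compound addition differing from the mean of all tested samples at 99.7% confidence, mostly higher but some lower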;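 also: thallium influx through GIRK channels coupled to M4 in HEK293 cells with BTC-AM dye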); settings: at 10 µM, actives lie on both sides
# [8] = inhibitors of larval lipid processing in zebrafish, primary screen, whole organism, PED6 fluorescence, gall bladder and intestine (AID 686;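 active = a full or partial loss of lipid-probe fluorescence in the fish gall bladder, intestine or both, judged by eye; inactive = no fluorescence loss, or compound toxic to the fish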;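 also: larvae 5 to 7 days old with five fish per well; signal comes from phospholipase A2 cleavage of quenched PED6 carried via bile; overnight exposure to compound and PED6 before scoring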); settings: Zebrafish larvae PED6 lipid processing, fluorescence scoring; screened at 20 µM (by protocol)
# [9] = loss of swimming-algae plug formation – whole organism, Chlamydomonas reinhardtii, WT vs cilia-less mutant, absorbance, 96-well, primary screen (AID 463189;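 active = inhibition at or above 50% relative to wild type and mutant plate controls; inactive = inhibition below 50%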;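 also: 0% = wild type cc124 cells in DMSO and 100% = ciliumless bld1 mutant cells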); settings: Chlamydomonas reinhardtii gravitaxis, OD600 absorbance, 2 days; at 10 µM; stronger effect = higher value
# [10] = reduction of polyQ htt aggregates in cells – imaging, exon1htt(103Q)mCFP cells, high-content imaging, primary screen (AID 483;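 active = visual image review flags a hit and inhibition of aggregation exceeds 20%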;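 also: compound exposure lasted 3 days before fixation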;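 as to nuclei count: percent of the per-plate median nuclei count of sample wells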); settings: exon1htt(103Q)mCFP cell line, aggregate imaging, at 2 µM; inhibition of aggregation: stronger effect = higher value; nuclei count: measured here: cell count, toxicity
# [11] = molecular target: Alpha-2C adrenergic receptor (Homo sapiens) (UniProt P18825); assay: compounds altering alpha2C-coupled GIRK flux – cell-based, HEK293 alpha2C/GIRK1/2, thallium flux, primary screen (AID 624;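 active = fluorescence slope after compound addition differing from the mean of all screened samples at 99.7% confidence, in either direction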;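 also: slope of fluorescence ratio to pre-addition baseline per second over 15 to 24 s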); settings: thallium flux BTC fluorescence, at 10 µM, actives lie on both sides
# [12] = blockers of RIG-like receptor reporter activation – cell-based, Sendai virus stimulus, luciferase, 10K MLSCN set, TLR/RLR signaling modifier project, primary screen (AID 602276;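 active = inhibition at or above 50% at 10 µM; inactive = inhibition below 50%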;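 also: firefly luciferase from ISG56 promoter only with Renilla not read in this screen; 0% = Sendai virus plus DMSO and 100% = medium plus DMSO without virus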); settings: HEK293 RL24 IRF3 luciferase reporter, at 10 µM, stronger effect = higher value
# [13] = TLR3 IRF3 reporter activation blockers – cell-based, poly I:C stimulus, luciferase, 10K MLSCN set, primary screen (AID 602277;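 active = inhibition of the reporter signal at or above 50%; inactive = inhibition below 50%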); settings: HEK293-TLR3 RL24 IRF3 luciferase reporter, at 10 µM, stronger effect = higher value
# [14] = measured here: cell density z-score
# [15] = measured here: nuclear c-Myc green intensity z-score
# [16] = measured here: nuclear pErk red intensity z-score, stronger effect = higher value
# Chain of Alpha-2C adrenergic receptor (Homo sapiens) (P18825 whole entry, looked up): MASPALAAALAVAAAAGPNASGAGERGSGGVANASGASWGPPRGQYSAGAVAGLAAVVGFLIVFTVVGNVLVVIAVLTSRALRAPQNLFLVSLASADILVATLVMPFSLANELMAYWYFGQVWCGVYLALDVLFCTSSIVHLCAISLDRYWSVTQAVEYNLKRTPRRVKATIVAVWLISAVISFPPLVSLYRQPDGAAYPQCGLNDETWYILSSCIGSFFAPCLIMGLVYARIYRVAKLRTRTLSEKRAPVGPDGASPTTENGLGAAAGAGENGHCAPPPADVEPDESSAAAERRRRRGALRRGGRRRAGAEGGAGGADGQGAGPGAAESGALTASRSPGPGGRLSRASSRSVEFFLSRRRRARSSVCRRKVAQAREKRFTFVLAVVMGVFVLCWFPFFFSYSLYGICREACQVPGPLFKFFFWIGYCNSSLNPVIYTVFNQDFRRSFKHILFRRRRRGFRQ
# Chain of Voltage-gated potassium channel subunit beta-2 (Rattus norvegicus) (P62483 whole entry, looked up): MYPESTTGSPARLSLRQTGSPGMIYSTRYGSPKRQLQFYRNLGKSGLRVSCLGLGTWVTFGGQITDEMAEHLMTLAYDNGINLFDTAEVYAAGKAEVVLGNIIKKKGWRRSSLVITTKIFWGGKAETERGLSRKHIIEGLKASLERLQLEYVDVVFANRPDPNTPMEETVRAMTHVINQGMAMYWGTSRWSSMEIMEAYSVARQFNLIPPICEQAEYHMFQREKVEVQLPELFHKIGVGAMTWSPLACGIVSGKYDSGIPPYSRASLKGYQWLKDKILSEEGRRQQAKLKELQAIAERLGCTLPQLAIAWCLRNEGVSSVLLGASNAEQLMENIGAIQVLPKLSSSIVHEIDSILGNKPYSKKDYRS
# Chain of Dual specificity protein phosphatase 6 (Homo sapiens) (Q16828 whole entry, looked up): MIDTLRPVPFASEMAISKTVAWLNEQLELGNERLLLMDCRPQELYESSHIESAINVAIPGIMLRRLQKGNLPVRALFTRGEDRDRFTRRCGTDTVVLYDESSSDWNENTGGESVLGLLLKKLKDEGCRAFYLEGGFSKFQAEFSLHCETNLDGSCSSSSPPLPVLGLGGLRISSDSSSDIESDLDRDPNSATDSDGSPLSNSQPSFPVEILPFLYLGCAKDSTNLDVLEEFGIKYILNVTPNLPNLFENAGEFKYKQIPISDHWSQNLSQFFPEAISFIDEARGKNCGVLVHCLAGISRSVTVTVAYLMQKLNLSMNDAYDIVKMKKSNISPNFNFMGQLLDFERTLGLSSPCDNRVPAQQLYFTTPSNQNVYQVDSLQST
# Chain of Muscarinic acetylcholine receptor M4 (Homo sapiens) (P08173 whole entry, looked up): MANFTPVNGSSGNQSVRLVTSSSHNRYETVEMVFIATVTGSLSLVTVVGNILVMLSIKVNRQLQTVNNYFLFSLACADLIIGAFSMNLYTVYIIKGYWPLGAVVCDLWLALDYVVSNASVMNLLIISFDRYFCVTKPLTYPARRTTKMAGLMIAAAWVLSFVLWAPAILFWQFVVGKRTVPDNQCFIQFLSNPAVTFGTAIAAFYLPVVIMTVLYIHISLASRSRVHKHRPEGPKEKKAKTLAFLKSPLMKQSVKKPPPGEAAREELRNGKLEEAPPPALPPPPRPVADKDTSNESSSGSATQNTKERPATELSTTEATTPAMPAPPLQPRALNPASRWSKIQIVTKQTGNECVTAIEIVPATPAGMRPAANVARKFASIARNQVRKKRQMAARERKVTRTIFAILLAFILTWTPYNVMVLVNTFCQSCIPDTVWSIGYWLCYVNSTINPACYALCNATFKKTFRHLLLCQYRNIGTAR
SMILES,cell count [1],inhibition [1],nuclei count [2],"z-score [3, 14]","z-score [3, 15]","z-score [3, 16]",inhibition [4],fluorescence slope [5],NADPH fluorescence slope [6],fluorescence slope [7],outcome [8],inhibition [9],inhibition of aggregation [10],nuclei count [10],inhibition [2],slope [11],inhibition [12],inhibition [13]
COc1ccc(-c2nc3n(n2)C(=O)CC(c2ccco2)S3)cc1 (centres undefined),666,-10.3% (inactive),135%,-1.15,-1.31,-2.71,-11.5% (inactive),-0.466 (inactive),-5.1e-05 (inactive),0.00655 (inactive),inactive,-9.22% (inactive),–,–,–,–,–,–
Cn1c(NC(=O)c2ccccc2NC(=O)C(C)(C)C)nc2ccccc21,704,-3.2% (inactive),126%,–,–,–,–,-0.163 (active),5.8e-06 (inactive),–,–,–,11.9% (inactive),98.3%,-10.7% (inactive),0.00774 (inactive),1.78% (inactive),-25.9% (inactive)
Cc1ccc(NC(=O)c2cc(N3CCOCC3)nc3ccccc23)cc1,674,-10.2% (inactive),174%,0.315,1.28,0.543,-16.8% (inactive),-0.393 (inactive),-2.7e-05 (inactive),0.00495 (inactive),inactive,19% (inactive),–,–,–,–,–,–
CC(C)OC(=O)CSc1nnc(-c2ccccn2)n1-c1ccccc1,306,1.6% (inactive),99.6%,–,–,–,–,-0.429 (inactive),-7.9e-05 (inactive),–,–,–,-8.2% (inactive),102%,-11.2% (inactive),0.00479 (inactive),4.23% (inactive),6.06% (inactive)
O=C(CSc1nc2ccccc2s1)Nn1cnnc1,461,-6.2% (inactive),166%,-0.815,-1.79,0.477,6.04% (inactive),-0.439 (inactive),-7.8e-05 (inactive),0.00557 (inactive),inactive,17.1% (inactive),–,–,–,–,–,–
Cc1nc(CCNC(=O)c2ccccc2)cs1,347,-6% (inactive),127%,–,–,–,–,-0.486 (inactive),9.5e-06 (inactive),–,–,–,4.7% (inactive),102%,-51.1% (inactive),0.00492 (inactive),9.26% (inactive),-2.39% (inactive)
COc1cccc(CNC(=O)C2CCN(C(=O)N(C)C)CC2)c1,569,8.3% (inactive),109%,–,–,–,–,-0.345 (inactive),-6.9e-05 (inactive),–,–,–,-46.5% (inactive),52.8%,-15.7% (inactive),0.00563 (inactive),11.6% (inactive),32.8% (inactive)
Cc1cccn2c(=O)c(/C=C(\C#N)S(=O)(=O)c3ccccc3)c(N3CCN(C)CC3)nc12,468,-9.2% (inactive),183%,-0.688,-1.21,-0.646,7.7% (inactive),-0.457 (inactive),-6e-05 (inactive),0.00316 (inactive),inactive,1.87% (inactive),–,–,–,–,–,–
O=C(COC(=O)c1cc(-c2ccco2)nc2ccccc12)NCc1ccc2c(c1)OCO2,349,-18.2% (inactive),108%,–,–,–,–,-0.407 (inactive),-1.1e-05 (inactive),–,–,–,-7.7% (inactive),54%,3.4% (inactive),0.00558 (inactive),2.9% (inactive),11.8% (inactive)
COc1ccc(N2CCN(Cc3nc4ccccc4c(=O)[nH]3)CC2)cc1,683,-4.7% (inactive),112%,–,–,–,–,-0.607 (inactive),-3.1e-07 (inactive),–,–,–,-13.4% (inactive),119%,-72.3% (inactive),0.00376 (inactive),10.6% (inactive),-9.48% (inactive)
Cc1ccccc1-n1nc(C)c2cc(C(=O)NCc3cccnc3)sc21,374,-1.1% (inactive),113%,–,–,–,–,-0.493 (inactive),-6.5e-05 (inactive),–,–,–,-18.9% (inactive),116%,-51.5% (inactive),0.0199 (active),10.7% (inactive),44.3% (inactive)
O=C(NCc1ccco1)C(c1ccco1)N(C(=O)Cn1nnc2ccccc21)c1ccc2c(c1)CCC2 (centres undefined),329,-8% (inactive),104%,–,–,–,–,-0.519 (inactive),-6.5e-06 (inactive),–,–,–,-0.5% (inactive),103%,23.8% (inactive),0.00472 (inactive),14.9% (inactive),21.8% (inactive)
Clc1cccc(-c2nnc(-c3ccccc3)o2)c1,610,-15.9% (inactive),124%,–,–,–,–,-0.391 (inactive),3.1e-05 (inactive),–,–,–,-13.5% (inactive),110%,4.7% (inactive),0.00595 (inactive),-18.1% (inactive),-47% (inactive)
CCOCCCNC(=O)CN1CCN(Cc2ccccc2C)C1=O,600,-4.4% (inactive),117%,–,–,–,–,-0.574 (inactive),-5.1e-05 (inactive),–,–,–,-25.9% (inactive),108%,-42% (inactive),0.00699 (inactive),-1.33% (inactive),19.7% (inactive)
O=C1C(=O)N(Cc2cccnc2)C(c2ccccn2)/C1=C(/O)c1ccc(F)cc1 (centres undefined),327,-1.1% (inactive),98%,1.24,1.4,-0.331,-0.624% (inactive),-0.462 (inactive),-3.7e-05 (inactive),0.00549 (inactive),inactive,-9.85% (inactive),–,–,-58.9% (inactive),–,–,–
COC(=O)CSc1cc(C)nc(NC(C)=O)n1,703,11% (inactive),110%,–,–,–,–,-0.586 (inactive),-4.5e-05 (inactive),–,–,–,-16.4% (inactive),98.3%,-5.3% (inactive),0.0055 (inactive),6.12% (inactive),17.7% (inactive)
Cn1c(C(=O)N2CCCC(C(=O)NCCCc3ccccc3)C2)cc2sccc21 (centres undefined),550,-16.1% (inactive),103%,–,–,–,–,-0.256 (inactive),6.7e-06 (inactive),–,–,–,6.7% (inactive),139%,-32.8% (inactive),0.00472 (inactive),0.49% (inactive),-2.49% (inactive)
CC(C)C(NC(=O)c1ccccc1NC(=O)c1ccco1)C(=O)O (centres undefined),368,1.7% (inactive),115%,–,–,–,–,-0.622 (inactive),-3.3e-05 (inactive),–,–,–,-3.4% (inactive),103%,-32.6% (inactive),0.00599 (inactive),19% (inactive),21.5% (inactive)
COc1ccc(S(=O)(=O)N2CCCC(C(=O)NCc3ccccn3)C2)cc1 (centres undefined),291,-2.2% (inactive),76.8%,–,–,–,–,-0.477 (inactive),-2.4e-05 (inactive),–,–,–,8.2% (inactive),72.3%,1.9% (inactive),0.00625 (inactive),12.7% (inactive),35.6% (inactive)
COc1ccc(C2CC(c3ccc(Cl)cc3Cl)n3nc(N)nc3N2)cc1 (centres undefined),461,-1.8% (inactive),101%,–,–,–,–,-0.592 (inactive),-5.5e-05 (inactive),–,–,–,-8.9% (inactive),66.5%,-1.4% (inactive),0.00726 (inactive),9.25% (inactive),25.2% (inactive)
COc1ccc2cc(C#N)c(SCC(=O)N3CCCC3)nc2c1,514,-2.1% (inactive),150%,–,–,–,–,-0.57 (inactive),-2.5e-05 (inactive),–,–,–,-17.8% (inactive),116%,-68.2% (inactive),0.00554 (inactive),-0.637% (inactive),-5.53% (inactive)
Nc1nc(-c2ccc(Br)s2)c(Br)s1,579,-10.7% (inactive),98%,–,–,–,–,-0.507 (inactive),2.9e-05 (inactive),–,–,–,5.7% (inactive),102%,18.6% (inactive),0.00465 (inactive),1.12% (inactive),2.3% (inactive)
CNC(=O)c1ccsc1NC(=O)CN1C(=O)CCC1=O,469,-5.4% (inactive),113%,–,–,–,–,-0.451 (inactive),-5.2e-05 (inactive),–,–,–,10.7% (inactive),90.3%,4.8% (inactive),0.00494 (inactive),6.37% (inactive),28.8% (inactive)
O=c1[nH]c(NCc2ccccc2)nc2c1CCCC2,580,4.4% (inactive),101%,–,–,–,–,-0.348 (inactive),-3.1e-05 (inactive),–,–,–,-3.3% (inactive),112%,46% (inactive),0.00472 (inactive),-1.14% (inactive),-4.72% (inactive)
COc1cccc(/C=N/n2c(C)nc3ccccc32)c1OC,431,0.5% (inactive),123%,–,–,–,–,-0.391 (inactive),3.2e-05 (inactive),–,–,–,32.5% (active),84.3%,-27.6% (inactive),0.00613 (inactive),-7.57% (inactive),-59.7% (inactive)
Cc1ccc(C)c(S(=O)(=O)C(C#N)c2nc3ccccc3nc2N2CC(C)OC(C)C2)c1 (centres undefined),358,-4.1% (inactive),125%,–,–,–,–,-0.494 (inactive),-1.6e-06 (inactive),–,–,–,-3.8% (inactive),103%,-84.3% (inactive),0.00382 (inactive),32.7% (inactive),2.87% (inactive)
CC(=O)OC1CSc2nc3ccccc3n2C1 (centres undefined),393,-9.6% (inactive),118%,–,–,–,–,-0.302 (inactive),-5.5e-05 (inactive),–,–,–,6.2% (inactive),99.9%,25.1% (inactive),0.00459 (inactive),7.55% (inactive),13% (inactive)
c1coc(CN(Cc2cccs2)Cc2nnnn2C2CCCCC2)c1,394,-10.4% (inactive),97.7%,–,–,–,–,-0.571 (inactive),1.3e-05 (inactive),–,–,–,26.1% (inactive),119%,-12.8% (inactive),0.00524 (inactive),19.6% (inactive),24.5% (inactive)
